Measured values reported in PubChem BioAssay (NCI).
The panel holds about 83,000 compounds, 20% with a hit somewhere; the sample as a whole holds those more often.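 A percent growth of 40 corresponds to 60% growth inhibition; 0 means no net growth; -100 means all cells died. Active threshold: below 10.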 A number with no mark means an inactive call. The source made the active and inactive calls.

These compounds were tested on SK-MEL-5 melanoma (assay: NCI-60 one-dose screen, 48 h (100 = growth as untreated, 0 = no growth, -100 = all killed)). Details: 10 µM unless noted.

Question: CCN1CCN(/C(=N\c2sc(-c3ccccc3)nc2-c2ccccc2)c2ccccc2)CC1 was tested. Which growth did it give?
Answer: 93.4%

Question: CCCCN1C(=O)/C(=c2\sc3n(c2=O)C2C(NN=3)N(CC)C(=O)N2CC)c2cc(Cl)ccc21 (centres undefined) was tested. Which growth did it give?
Answer: 66%

Question: With O=C1C2=C(C(=O)c3c(O)cccc31)C(c1ccco1)c1sc(=O)[nH]c1S2 (centres undefined) as the compound, how does the growth read?
Answer: -93.4% (active)

Question: For COc1cc(/C=C/C(=O)c2ccc(C(F)(F)F)cc2)ccc1Oc1nc(NCCO)nc(N2CCOCC2)n1, which growth is on record?
Answer: 94%

Question: OC1CCN(CCCOc2c3ccc(Cl)cc3nc3c2oc2ccc(Cl)cc23)CC1 was tested. Which growth did it give?
Answer: -7.79% (active)

Question: With Nc1c(C(=O)Nc2ccc(Cl)cc2)sc2nc(-c3cnccn3)cc(-c3cccs3)c12 as the compound, how does the growth read?
Answer: 76.5%

Question: Which growth does the source give for O=C(N/N=C/c1ccc([N+](=O)[O-])o1)c1[nH]c2ccc(Br)cc2c1-c1ccccc1 here?
Answer: -84% (active)

Question: Cc1ccc(-c2nc(C(Cl)Cl)nc3cc(-c4ccccc4)nn23)cc1 was tested. Which growth did it give?
Answer: 67.3%

Question: How did the growth turn out when OC1CCN(CCCOc2c3ccccc3nc3c2oc2ccccc23)CC1 was run?
Answer: -69.1% (active)

Question: For COc1ccc(C(=O)/C=C/c2ccc(OCc3ccc(Cl)cc3)c(OC)c2)cc1OC, which growth is on record?
Answer: 55.2%

Question: How did the growth turn out when CN(C)CCCNc1c2ccccc2nc2c1oc1ccc(Cl)cc12 was run?
Answer: 47.9%

Question: How did the growth turn out when COc1ccc(-n2c(SCC(=O)Nc3ccc(-c4nc5ccccc5[nH]4)cc3)nc3ccccc3c2=O)cc1 was run?
Answer: -7.57% (active)

Question: C/C(=N\NC(N)=O)c1c(O)sc(=O)[nH]c1=O was tested. Which growth did it give?
Answer: 101%

Question: For OC1CCN(CCCOc2c3ccc(Cl)cc3nc3c2oc2ccccc23)CC1, which growth is on record?
Answer: -97.8% (active)
